Compounds without any hit were thinned out: in the full panel of roughly 83,000, 20% have a hit.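 The endpoint reported here, percent growth, reads 100 for growth as untreated, 0 for no net growth and -100 for all cells dead.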 A number with no mark means an inactive call. Active and inactive are the calls of the source. Rule for the calls: active = growth percent below 10; inactive = the rest.
Key:
Assay in all cases: NCI-60 one-dose screen, 48 h (100 = growth as untreated, 0 = no growth, -100 = all killed)
Settings in all cases: 10 µM unless noted
[1] = system: HT29 colon
[2] = system: SNB-75 CNS
[3] = system: SNB-19 CNS
[4] = system: U251 CNS
[5] = system: PC-3 prostate
[6] = system: SK-MEL-5 melanoma
[7] = system: UACC-62 melanoma
[8] = system: LOX IMVI melanoma
[9] = system: SK-MEL-28 melanoma
[10] = system: SK-MEL-2 melanoma

| SMILES | growth [1] | growth [2] | growth [3] [%] | growth [4] | growth [5] | growth [6] | growth [7] | growth [8] | growth [9] | growth [10] |
| --- | --- | --- | --- | --- | --- | --- | --- | --- | --- | --- |
| O=C(O)CCCCCN1C(=O)/C(=C/c2ccc(O)c(O)c2)SC1=S | 116% | 95.1% | 96.1 | 103% | 117% | 98.9% | 96.8% | 108% | 102% | 140% |
| O=c1/c(=C\c2ccc(-c3ccccc3)o2)sc2nc(-c3ccccc3)nn12 | 102% | 99.8% | 93.3 | 98.8% | 95.7% | 101% | 98.7% | 95.9% | 109% | 114% |
| CS(=O)(=O)c1ccc(-c2nc3ccccn3c2-c2nc3ccc([N+](=O)[O-])cc3[nH]2)cc1 | 109% | 82.9% | 99.6 | 104% | 86.3% | 95.2% | 88.6% | 100% | 98% | 105% |
| O=C(CSc1nccc(=O)[nH]1)Nc1ccc(-c2nc3ccccc3[nH]2)cc1 | 109% | 122% | 103 | 106% | 92.6% | 99.7% | 99.7% | 96.9% | 98.9% |  |
| CCOc1ccc([C@H]2C(C(=O)c3ccc(Cl)cc3)C3(N[C@@H]2c2ccccc2)C(=O)Nc2ccc(Br)cc23)cc1 (some centres not stated) | -27.1% (active) | 26.9% | 47.6 | 13.5% | 13.8% | 47.8% | 51.4% | -36.2% (active) | 75.2% |  |
| COc1cc(OC)c(C2SCC(=O)N2Nc2ncnc3ccccc23)cc1OC (configuration not stated) | 113% | 101% | 99.4 | 105% | 107% | 102% | 97.6% | 117% | 104% |  |
| CN(C)c1ccc(/C=C2\Cc3c(F)ccc(Br)c3C2=O)cc1 | 104% | 87.8% | 93.1 | 91.6% | 92% | 96.4% | 83.3% |  |  |  |
| CCN1CCN(/C(=N\c2sc(-c3ccccc3)nc2-c2ccccc2)c2ccccc2)CC1 | 32.6% | 89.1% | 84.8 | 67.4% | 65.8% | 93.4% | 55.3% | 80.1% | 80.6% |  |
| CC(C)(C)Nc1nc2c(OCCc3ccccc3)cccn2c1-c1cccc(F)c1 | -14.2% (active) | 33.2% | 20.4 | -43.8% (active) | -4.7% (active) | -82.4% (active) | -7.68% (active) | -83.1% (active) | 15% | -81.2% (active) |
| CCCSc1nc(Nc2ccc(/C(C)=N\NC(N)=S)cc2)c(C#N)c(-c2ccc(OC)cc2)n1 | 87.7% | 56% | 39.7 | 17.1% | 99.8% | 58.2% | 87.7% | 68% | 79.8% | 89.7% |
| O=C1Nc2ccccc2Oc2ccc(S(=O)(=O)CC3CO3)cc21 (configuration not stated) | 58.8% | 90.6% | 96.9 | 77.6% | 62.3% | 90% | 67.6% | 29.5% | 64.1% | 85.5% |
| Clc1ccc(-c2cn3cc(Cc4ccc(Cl)c(Cl)c4)sc3n2)cc1 | 90.5% | 70.7% | 88.9 | 93.7% | 81.6% | 38.2% | 18.2% | 53.1% | 71% |  |
| Cc1nc(-c2cc3ccccc3oc2=O)ccc1C(=O)/C=C/c1ccc(N2CCOCC2)cc1 | 80.4% | 58.9% | 79.9 | 89.8% | 86.6% | 71.5% | 52.1% | 31.3% | 72.8% |  |
| CS(=O)(=O)c1ccc(-n2cc(/C=C/C(=O)c3ccc(NC(=O)CO[N+](=O)[O-])cc3)c(-c3ccc(Cl)cc3)n2)cc1 | 108% | 111% | 84.9 | 92.9% | 96.2% | 98.4% | 83.3% | 96.9% | 66.1% | 94.9% |
| CCN1C(=S)N(CC)C2C1NN=C1SC(c3ccccc3)=CC(=O)N12 (configuration not stated) | 106% | 129% | 98.5 | 103% | 99.2% | 99.7% | 92.6% | 100% | 99.5% | 98.2% |
| O=C(CCN1C(=O)/C(=C/c2ccccc2)SC1=S)N1CCOCC1 | 102% | 92.1% | 101 | 99.9% | 111% | 99.5% | 78.8% | 0.309% (active) | 85.6% | 112% |
| COc1cc2nc(-c3ccc(C(F)(F)F)cc3)cc(OCCCNCC3CCCO3)c2cc1OC (configuration not stated) | -7.81% (active) | 8.73% (active) | 75.3 | 55.7% | 45.4% | 4.75% (active) | -22.1% (active) | -13.4% (active) | -26.8% (active) |  |
| N/C(=N\c1nc2c(Br)cccc2s1)C(Br)Br | -11.3% (active) | -0.636% (active) | 27.7 | -28.2% (active) | 13.5% | 68.3% | -5.13% (active) | -84.9% (active) | -5.02% (active) | -42.1% (active) |
| CC(C)(C)Nc1nc2c(OCCc3ccccc3)cccn2c1-c1ccc(O)cc1 | 14.8% | 124% | 68.3 | 53.1% | 28.8% | 50.6% | 70.4% | 34.9% | 66% | 85.1% |
| C#Cc1nc(C2=C(C)C(=O)/C(=N/OC(C)=O)C2)cs1 | 115% | -46.3% (active) | 96.2 | 98.1% | 94.3% | 97.3% | 80.3% |  |  |  |
| Cc1sc2c(c1C)c(=O)nc1c(-c3nc(-c4ccc(F)cc4)no3)n[nH]n12 | 110% | 85.7% | 101 | 102% | 89.6% | 107% | 97.8% | 93.7% | 115% |  |
| CN(C)CCCNc1c2ccc(Cl)cc2nc2c1oc1ccccc12 | -22.2% (active) | 29.9% | 16.5 | 18.8% | 13.7% | -98.1% (active) | 13.4% | -83.4% (active) | 16.4% | 21.3% |
| Cc1cccc2sc(/N=C(\N)C(Cl)(Cl)Cl)nc12 | 105% | 81.6% | 90.3 | 95.1% | 103% | 99.6% | 97.6% | 113% |  |  |
| Clc1ccc2c(NCCCN3CCOCC3)c3oc4ccccc4c3nc2c1 | 25.6% | 52.4% | 54.1 | 34.5% | 48.6% | 79.7% | 66.6% | 17.3% | 70.6% |  |
| O=C(CN1CCOCC1)NNc1ncnc2ccccc12 | 92% | 72.7% | 102 | 85.3% | 78.3% | 98.2% | 83.1% | 9.78% (active) | 71.1% | 96.3% |
| CC(=O)Oc1ccccc1C(=O)Nc1ccc(C(=O)/C=C/c2ccncc2)cc1 | 5.38% (active) | 48.4% | 76 | 21.1% | 70.4% | 74% | 50.3% | -73.6% (active) | 55.8% | 108% |
| C#C[C@]1(O)CC[C@H]2[C@@H]3CC=C4c5sc(Nc6ccc(Cl)cn6)nc5CC[C@]4(C)[C@H]3CC[C@@]21C | 47.2% | -0.325% (active) | 54.5 | 19.1% | 29.9% | 84% | 28.3% | 0.11% (active) | -27% (active) | -13.4% (active) |
| CCOC(=O)c1c(Nc2ccccc2)nn2c(N)c(C#N)c(-c3ccc(OC)cc3)nc12 | 76.7% | -15.3% (active) | 76.5 | 71.3% | 66.1% | 87.4% | 80.4% | 71% | 78.4% |  |
